# Experimental data taken from PubChem BioAssay.
# Active and inactive are the calls of the source.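 Rule for the calls: active = thallium flux through the channel raised or lowered by more than 3 SD from vehicle-only wells, actives on both sides; inactive = the rest.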
# Test system: F380Y
# Assay: BK channel mutant inhibitors and activators – cell-based, U2OS BacMam, thallium flux, beta subunits, selectivity assay, profiling panel (AID 1259406);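 note: initial slope of Thallos dye fluorescence rise after thallium is added; log ratio against the mean of 0.3% DMSO vehicle wells on the same plate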
# Settings: U2OS BacMam BK variants, at 30 µM
row,SMILES,log fold change Tl+ flux
1,CC12CCC(c3c1nn(-c1ccccc1)c3C(F)(F)F)C2(C)C (stereo not drawn),0.0382 (inactive)
2,N#CC(NCc1ccccc1Cl)=C(C#N)NCc1c(F)cccc1Cl,-0.0652 (inactive)
3,O=S(=O)(NCc1ccc2c(c1)CCO2)c1cccs1,-0.0321 (inactive)
4,Cc1ccc(S(=O)(=O)NC(=O)NCc2csc3ccc(Cl)cc23)cc1,0.252 (active)
5,CCSc1ccc(-c2noc(C(C)(C)C)n2)cn1,0.0439 (inactive)
6,O=C(Nc1c(S(=O)(=O)c2ccccc2)csc1Br)c1ccccc1Cl,-0.0373 (inactive)
7,O=C(O)CCSc1ccc2ccccc2c1,-0.00784 (inactive)
8,Cc1ccc(S(=O)(=O)Oc2c(Cc3ccccc3)c(=O)n(C)c3ccccc23)cc1,-0.047 (inactive)
9,O=C1CCC(=O)N1c1ccc(S(=O)(=O)NCCCN2CCN(Cc3ccccc3)CC2)cc1,0.0288 (inactive)
10,CN1c2ccsc2C(=O)C(=NNc2cccc(C(F)(F)F)c2)S1(=O)=O,-0.0122 (inactive)
11,Cc1cc(NS(=O)(=O)c2ccc(NC(=O)c3nccnc3C(=O)O)cc2)no1,-0.0365 (inactive)
12,Clc1ccc(-c2cnc(-c3ccc(Cl)cc3)o2)cc1,0.0159 (inactive)
13,Cn1c(SCCS(=O)(=O)c2ccc(OC(F)(F)F)cc2)nnc1C(F)(F)F,-0.047 (inactive)
14,N#CC1=C(Nc2ccccc2Cl)SC(c2ccncc2)NC1=O (stereo not drawn),-0.0226 (inactive)
15,COC(=O)c1c(S(=O)(=O)N2CCOCC2)c(C)n(C)c1C,0.000226 (inactive)
16,Cc1ccc(-c2nc(N=CNOC(=O)c3ccc([N+](=O)[O-])cc3)sc2C)cc1Cl,0.0323 (inactive)
17,CCCCCCCCCCCCSC(=S)Nc1ccc(Br)c(C)c1,-0.0409 (inactive)
18,O=[N+]([O-])c1cnc(Sc2nccc(-c3cccnc3)n2)s1,-0.00331 (inactive)
19,COc1ccc(Oc2ccc([N+](=O)[O-])cc2C2=NC(=CN(C)C)C(=O)O2)cc1,-0.0336 (inactive)
20,Cc1c(Br)sc2sc(-c3ccnc(SCc4ccccc4)n3)c(C)c12,-0.00256 (inactive)
21,NC1(C(=O)O)CCSCC1,-0.0475 (inactive)
22,COc1ccc2c(OC(C)=O)coc2c1,0.00358 (inactive)
23,CC1(C)CC(=O)C=C(NCCCCCCCCNC2=CC(=O)CC(C)(C)C2)C1,0.000907 (inactive)
